Test [1] can be described thus: Nuclear factor erythroid 2-related factor 2/antioxidant responsive element (Nrf2/ARE) small molecule agonists: qHTS cell viability counter screen in human keratinocytes (AID 1919968; active = well fitted curve in the direction sought with a large enough effect in the repeat runs; an effect the other way counts as inactive or inconclusive; also: nearly all actives have a fitted effect of over 55% in size). Summed up: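 Viability counter-screen: KeratinoSens reporter cells, DMSO-delivered compounds, 23 h at 37 C, CellTiter-Fluor fluorescence.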
Test [2] is described as follows: Nuclear factor erythroid 2-related factor 2/antioxidant responsive element (Nrf2/ARE) small molecule agonists: luciferase reporter gene qHTS assay in human keratinocytes (AID 1919969). Also: nearly all actives have a fitted effect of over 35% in size.
The target in test [3] is Gonadotropin-releasing hormone receptor (Homo sapiens) (UniProt P30968). Kind of test: Human gonadotropin-releasing hormone receptor (GnRHR) small molecule agonists, calcium flux assay in GnRHR-HEK293 cells (AID 1920063). Also: nearly all actives have a fitted effect of over 35% in size. A digest of the protocol:
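Tox21-format agonist screen using human GnRHR-expressing HEK293 cells and a fluorescent calcium dye; kinetic 3-min fluorescence reading after compound addition, 15-point concentration series run in triplicate.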
A general note: Calcium flux is commonly read through the fluorescence of an indicator in the cells.

Test [4] has as its target KiSS-1 receptor (Homo sapiens) (UniProt Q969F8). Kind of test: Human kisspeptin (KISS1R) small molecule agonists, calcium flux assay in KISS1R-HEK293 cells (AID 1920064; active = well fitted curve in the direction sought with a large enough effect in the repeat runs; an effect the other way counts as inactive or inconclusive). A digest of the protocol:
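Intracellular calcium mobilization in KISS1R-HEK293 cells was recorded by fluorescence (Ex/Em 480/540) for 3 min following compound addition to cells pre-loaded 1 h with calcium dye.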

Test [5] can be described thus: G protein-coupled receptor (GPCR) small molecule agonists, calcium flux assay: HEK293 wild type cell line counter screen (AID 1920065). Summed up:
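In this agonist-mode screen, ATP is the positive control and DMSO the vehicle. Cells grow 18 h before a 1 h dye incubation at 37 C; signal is taken at Ex/Em 480/540 over 3 min.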

Test [6] in a line: p53 small molecule agonists, cell-based qHTS assay with human liver microsomes: qHTS cell viability counter screen (AID 1963579). Also: nearly all actives have a fitted effect of over 45% in size. A digest of the protocol:
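p53RE-bla cells, 4,000/well, dosed 5 hours after plating, with human liver microsomes (0.5 mg/mL final) plus NADPH (0.5 mg/mL final), 16 hours at 37 C. Viability read as CellTiter-Glo luminescence after 30 min at room temperature.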
In general terms: qHTS replaces the single test concentration by a dilution series.

Test [7] can be described thus: p53 small molecule agonists, cell-based qHTS assay with rat liver microsomes: qHTS cell viability counter screen (AID 1963580). Also: nearly all actives have a fitted effect of over 45% in size. A digest of the protocol: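 HCT-116 p53RE-bla, 4,000 cells/well, 5 h pre-incubation; cpd + rat liver microsomes 0.5 mg/mL + NADPH 0.5 mg/mL (final); 16 h, 37 C; CellTiter-Glo, 30 min RT; luminescence.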
Test [8] has as its target 5-hydroxytryptamine receptor 2A (Homo sapiens) (UniProt P28223). Kind of test: 5-hydroxytryptamine receptor 2A (HTR2A) small molecule antagonists, cell-based qHTS assay (AID 1963586). Also: nearly all actives have a fitted effect of over 45% in size. Summed up: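 Antagonist-mode intracellular calcium assay: DOI (4 nM) added after 5 min compound pre-incubation at room temperature to dye-loaded HTR2A-CHO cells. Fluorescence followed for 3 min, sampled every second.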

For test [9] the target is unchanged. Kind of test: 5-hydroxytryptamine receptor 2A (HTR2A) small molecule agonists, cell-based qHTS assay (AID 1963587). Also: nearly all actives have a fitted effect of over 30% in size. A digest of the protocol: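 Kinetic calcium-flux fluorescence (2 min, 1 sec intervals) after compound addition in agonist mode. HTR2A-CHO cells were cultured 18 h, then dye-loaded 1 h at 37 C.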
Test [10] deals with Muscarinic acetylcholine receptor M1 (Homo sapiens) (UniProt P11229). Kind of test: Cholinergic receptor muscarinic 1 (CHRM1) small molecule antagonists, cell-based qHTS assay (AID 1963588). Also: nearly all actives have a fitted effect of over 40% in size. Summed up:
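CHRM1-CHO calcium-flux assay, antagonist mode. Cells were seeded 18 h, dye-loaded 1 h at 37 C and given compound for 5 min at RT, then acetylcholine was added at 50nM. FDSS fluorescence was read 3 min; 15 concentrations, three runs.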

Test [11] shares this target. Kind of test: Cholinergic receptor muscarinic 1 (CHRM1) small molecule agonists, cell-based qHTS assay (AID 1963589). Also: nearly all actives have a fitted effect of over 35% in size. A digest of the protocol: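 Stable CHRM1-CHO cells (human receptor) were incubated 18 h, dye-loaded for 1 h at 37 C and exposed to test compounds for agonist activity, with calcium-dependent fluorescence followed kinetically.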
Test [12] is described as follows: cAMP Responsive Elements (CRE) small molecule agonists, cell-based qHTS assay (AID 1963590). A digest of the protocol:
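FRET-based beta-lactamase readout (LiveBLAzer B/G, 2 h RT) quantified CRE activation in HEK 293T CRE-bla cells after 3 h treatment with DMSO-dissolved compounds.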

Test [13] can be described thus: cAMP Responsive Elements (CRE) small molecule antagonists, cell-based qHTS assay (AID 1963591; active = well fitted inhibition curve with a large enough effect in the signal ratio in the repeat runs, not every such curve was filed as active; the % refers to the signal ratio). Summed up:
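qHTS in CRE-bla HEK 293T cells: compound in DMSO, then 0.25 uM NKH477 (final), 3 h at 37 °C/5% CO2; beta-lactamase FRET read-out after 2 h substrate incubation.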

Test [14] addresses Beta-2 adrenergic receptor (Homo sapiens) (UniProt P07550). Kind of test: Adrenergic beta2 receptor (ADRB2) small molecule antagonists, cell-based qHTS assay (AID 1963592). Also: nearly all actives have a fitted effect of over 50% in size. Also: potency is read from the fitted curve at half-maximal effect. A digest of the protocol: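 Cells (CHO, stable ADRB2 overexpression) incubated 18-20hr at 37C; compounds added from DMSO; agonist mix (1nM isoproterenol, 100uM IBMX, 25uM Ro-20-1724) added; 0.5hr RT; d2-cAMP and anti-cAMP-cryptate added; 1hr RT; 665/615 nm read.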

Test [15] concerns the target D(2) dopamine receptor (Homo sapiens) (UniProt P14416). Kind of test: Dopamine D2 receptor (DRD2) small molecule agonists, cell-based qHTS assay (AID 1963594). Also: nearly all actives have a fitted effect of over 35% in size. A digest of the protocol:
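cAMP accumulation in DRD2-HEK293 cells measured by HTRF after 1 h detection; compounds added 10 min before NKH477 (200nM […]) forskolin-analogue stimulation, 30 min at room temperature, with Ro20-1724 present at 0.1 mM final.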

The target is the same in test [16]. Kind of test: Dopamine D2 receptor (DRD2) small molecule antagonists, cell-based qHTS assay (AID 1963595; active = well fitted inhibition curve with a large enough effect in the signal ratio in the repeat runs, with a control signal flat; the % refers to the signal ratio). A digest of the protocol: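 Antagonist mode in DRD2-HEK293 cells: after compound addition with 0.1 mM Ro20-1724, cells received quinpirole (12 nM) and NKH477 (200 nM) for 30 min at room temperature; HTRF cAMP read after 1 h detection.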
A short description of test [17]: p53 small molecule agonists, cell-based qHTS assay: qHTS cell viability counter screen (AID 1963581). Also: nearly all actives have a fitted effect of over 45% in size. Summed up: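 Compounds are pinned onto HCT-116 p53RE-bla cells and left 16 h at 37 C. Following the reporter FRET read, ATP is quantified by CellTiter-Glo luminescence after 30 min at room temperature.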
The target in test [18] is Beta-2 adrenergic receptor (Homo sapiens) (UniProt P07550). Kind of test: Adrenergic beta2 receptor (ADRB2) small molecule agonists, cell-based qHTS assay (AID 1963593).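 Also: CHO cells stably overexpressing human ADRB2.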 Summed up:
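CHO cells stably over-expressing ADRB2 were plated overnight at 37C, then dosed with compounds plus a stimulation mix containing 100uM IBMX and 25uM Ro-20-1724 for 0.5hr at room temperature. cAMP was measured by HTRF competition, 1hr.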

Each structure is given as a SMILES string. Inconclusive results are not listed. Active and inactive are the calls of the source. Unless noted, calls follow the shape of the full dose curve.

Sequence of Gonadotropin-releasing hormone receptor (Homo sapiens) (P30968 whole entry, looked up): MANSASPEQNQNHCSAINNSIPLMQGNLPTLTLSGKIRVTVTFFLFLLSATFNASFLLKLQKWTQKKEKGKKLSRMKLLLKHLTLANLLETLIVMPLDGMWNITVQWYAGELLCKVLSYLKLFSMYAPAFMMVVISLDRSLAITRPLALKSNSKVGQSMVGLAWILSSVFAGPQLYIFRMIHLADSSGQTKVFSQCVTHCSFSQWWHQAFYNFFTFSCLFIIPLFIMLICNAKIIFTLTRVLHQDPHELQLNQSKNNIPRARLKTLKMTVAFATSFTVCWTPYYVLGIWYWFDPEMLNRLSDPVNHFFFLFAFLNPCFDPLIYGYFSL
Sequence of Beta-2 adrenergic receptor (Homo sapiens) (P07550 whole entry, looked up): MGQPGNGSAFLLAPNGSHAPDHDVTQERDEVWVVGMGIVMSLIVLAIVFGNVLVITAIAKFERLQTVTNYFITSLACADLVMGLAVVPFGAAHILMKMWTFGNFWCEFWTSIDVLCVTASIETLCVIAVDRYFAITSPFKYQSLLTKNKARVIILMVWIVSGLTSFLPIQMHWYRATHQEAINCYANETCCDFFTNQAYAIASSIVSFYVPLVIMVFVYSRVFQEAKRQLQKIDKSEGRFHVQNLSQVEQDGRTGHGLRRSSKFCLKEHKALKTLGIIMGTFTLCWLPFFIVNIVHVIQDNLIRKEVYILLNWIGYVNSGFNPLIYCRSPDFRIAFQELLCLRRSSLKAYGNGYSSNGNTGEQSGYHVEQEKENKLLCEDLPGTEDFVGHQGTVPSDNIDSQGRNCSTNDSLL
Sequence of 5-hydroxytryptamine receptor 2A (Homo sapiens) (P28223 whole entry, looked up): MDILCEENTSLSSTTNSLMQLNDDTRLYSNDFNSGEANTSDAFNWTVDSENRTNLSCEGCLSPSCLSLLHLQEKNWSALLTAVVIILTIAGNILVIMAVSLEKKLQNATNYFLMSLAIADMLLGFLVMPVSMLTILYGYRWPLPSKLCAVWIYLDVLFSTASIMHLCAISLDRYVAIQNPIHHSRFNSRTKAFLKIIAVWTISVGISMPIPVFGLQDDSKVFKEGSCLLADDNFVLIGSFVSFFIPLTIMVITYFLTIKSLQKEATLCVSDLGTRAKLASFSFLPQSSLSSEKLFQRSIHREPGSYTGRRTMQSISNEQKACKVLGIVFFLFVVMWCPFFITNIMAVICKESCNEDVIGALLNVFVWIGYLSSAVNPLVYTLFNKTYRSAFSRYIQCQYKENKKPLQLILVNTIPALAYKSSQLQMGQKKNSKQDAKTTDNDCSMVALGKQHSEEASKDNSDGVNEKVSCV
Sequence of Muscarinic acetylcholine receptor M1 (Homo sapiens) (P11229 whole entry, looked up): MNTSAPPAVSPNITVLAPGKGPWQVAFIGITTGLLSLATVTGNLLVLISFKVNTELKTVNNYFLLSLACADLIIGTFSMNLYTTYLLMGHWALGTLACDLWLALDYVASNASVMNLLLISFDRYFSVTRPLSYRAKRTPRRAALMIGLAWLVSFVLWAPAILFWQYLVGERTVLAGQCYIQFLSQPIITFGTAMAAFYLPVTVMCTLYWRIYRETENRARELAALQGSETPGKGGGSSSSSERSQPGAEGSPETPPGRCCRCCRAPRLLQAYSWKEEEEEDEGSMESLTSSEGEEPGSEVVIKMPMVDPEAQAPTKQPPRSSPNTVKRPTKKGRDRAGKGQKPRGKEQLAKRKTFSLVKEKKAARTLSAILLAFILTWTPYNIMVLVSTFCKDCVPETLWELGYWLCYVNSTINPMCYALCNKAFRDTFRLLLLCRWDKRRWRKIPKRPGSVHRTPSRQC
Sequence of D(2) dopamine receptor (Homo sapiens) (P14416 whole entry, looked up): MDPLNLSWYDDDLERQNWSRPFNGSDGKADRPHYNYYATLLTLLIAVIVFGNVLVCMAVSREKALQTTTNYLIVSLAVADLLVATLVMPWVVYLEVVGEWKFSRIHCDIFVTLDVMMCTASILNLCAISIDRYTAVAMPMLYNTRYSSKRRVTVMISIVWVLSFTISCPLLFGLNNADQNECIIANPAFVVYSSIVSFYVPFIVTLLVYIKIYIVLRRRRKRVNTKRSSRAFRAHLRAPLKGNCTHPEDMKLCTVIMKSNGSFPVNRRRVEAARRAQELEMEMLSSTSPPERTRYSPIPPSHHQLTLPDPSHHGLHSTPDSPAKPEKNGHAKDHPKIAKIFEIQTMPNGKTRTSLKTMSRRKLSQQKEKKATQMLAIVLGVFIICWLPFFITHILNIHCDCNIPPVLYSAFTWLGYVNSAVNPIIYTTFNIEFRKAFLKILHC
Sequence of KiSS-1 receptor (Homo sapiens) (Q969F8 whole entry, looked up): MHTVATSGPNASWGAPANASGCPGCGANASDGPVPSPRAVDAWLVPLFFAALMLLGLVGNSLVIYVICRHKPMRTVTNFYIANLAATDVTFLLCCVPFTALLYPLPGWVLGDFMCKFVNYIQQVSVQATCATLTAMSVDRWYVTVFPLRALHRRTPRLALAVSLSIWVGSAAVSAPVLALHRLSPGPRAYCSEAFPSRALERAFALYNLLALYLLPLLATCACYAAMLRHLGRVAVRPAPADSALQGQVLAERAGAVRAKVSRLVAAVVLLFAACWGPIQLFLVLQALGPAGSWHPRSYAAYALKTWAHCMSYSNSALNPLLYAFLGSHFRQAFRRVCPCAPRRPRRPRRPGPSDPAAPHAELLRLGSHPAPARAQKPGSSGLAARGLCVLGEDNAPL

As to `CCOC(=O)NC(O)C(Cl)(Cl)Cl` (stereo not drawn), the Potency result in test [1], in test [2], in [3], in test [4], in [5] and in test [6] was “inactive” throughout. For the same compound, the Potency entry in [7], in [8], in test [9], in [10], in test [11] and in test [12] was “inactive” in each case. Moreover, the Potency entry in test [13], in test [14], in test [15] and in test [16] was “inactive” in each case.
Take `CN(C)CCN(C)C`: the Potency result in test [1], in [2], in test [3], in test [4], in test [5] and in [6] was “inactive” throughout. Besides, the Potency entry in test [7], in [17], in [9], in test [10], in [11] and in test [12] was “inactive” throughout. Further, the Potency result in test [14], in test [18], in [15] and in test [16] was “inactive” in each case.
As for `O=C(O)c1c(Cl)ccc2cc(Cl)cnc12`, the Potency result in [1], in [2], in test [3], in test [4], in test [5] and in [6] was “inactive” throughout. Besides, the Potency result in test [7], in test [8], in [9], in [10], in test [11] and in test [12] was “inactive” each time. The Potency result in test [13], in test [14], in [18] and in test [16] was “inactive” throughout.
In the case of `O=[N+]([O-])c1cccc2cccc([N+](=O)[O-])c12`, the Potency result in test [1], in test [2], in test [3], in test [4], in test [5] and in [6] was “inactive” in each case. The Potency result in test [7], in test [17], in test [9], in [10], in [11] and in [13] was “inactive” each time. For the same compound, the Potency result in [14], in [15] and in test [16] was “inactive” in each case.
On to `Cc1cc(OC(=O)N(C)C)nn1C(=O)N(C)C`, for which the Potency entry in test [1], in test [2], in test [3], in [4], in test [5] and in [6] was “inactive” in each case. Further, the Potency entry in test [7], in test [17], in test [9], in test [10], in test [11] and in test [13] was “inactive” throughout. In addition, the Potency result in test [14], in test [15] and in test [16] was “inactive” throughout.
As for `C[C@]12CC[C@H]3[C@@H](CCC4=CC(=O)CC[C@@]43C)[C@@H]1CC[C@@H]2O`, the Potency result in test [1], in test [2], in [3], in test [4], in [5] and in test [6] was “inactive” each time. Also, the Potency entry in test [7], in test [17], in test [14], in test [15] and in test [16] was “inactive” throughout.
With `COc1ccc(OC)c(CC(C)N)c1` (stereo not drawn), the Potency result in test [1], in [2], in test [3], in [4], in [5] and in [6] was “inactive” in each case. Besides, the Potency result in test [7], in [17], in test [10], in test [11], in test [12] and in test [13] was “inactive” in each case. Also, the Potency entry in [15] and in test [16] was “inactive” in each case. Also, the Potency in test [14] is 65.6 µM (active).
Turning to `CC(C)(N)Cc1ccc(Cl)cc1`, the Potency result in [1], in test [2], in [3], in test [4], in test [5] and in test [6] was “inactive” throughout. Besides, the Potency entry in test [7], in test [17], in [8], in test [11], in test [12] and in test [13] was “inactive” each time. In addition, the Potency entry in [14], in test [18] and in test [16] was “inactive” each time.
For the compound `Cc1ccc2cc3c(ccc4ccccc43)c3c2c1CC3`, the Potency result in test [1], in test [2], in [3], in test [4], in [5] and in test [6] was “inactive” in each case. For the same compound, the Potency entry in test [7], in test [17], in test [12], in test [13], in [14] and in test [18] was “inactive” each time. Moreover, the Potency entry in test [15] and in [16] was “inactive” in each case.

The values are drawn from PubChem BioAssay (Tox21).
